In PubChem BioAssay (EPA / NIEHS) one finds outcome and AC50 data, which are given here for ten molecules.

A word on the AC50: it is the concentration giving half of the maximal activity seen.

Calls of active or inactive are those of the source. How the source made its calls: active means hit-call score of the fitted dose curve at least 0.9, where 1 is the maximum; inactive means score below 0.9.

This experiment is described as follows: UKN2_HCS_IMR90_cell_viability: Viability Assessment in the University of Konstanz (UKN) Leist Lab Neural Crest Cell Migration Assay in human induced IMR90 Pluripotent Stem Cells (UKN2) (AID 2284233).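 Further: cells exposed to compound for 24 h after a 24 h migration phase.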 On the procedure:
UKN2_HCS_IMR90 is a cell-based, multiplexed-readout assay screening for neural crest cell migration and cell viability that uses IMR90 (neural crest cells differentiated from iPSC), a human embryo cell line, with measurements taken at […] after chemical dosing in a microplate: 96-well plate. UKN2, also known as cMINC, is an assay that uses IMR90 cells (neural crest cells differentiated from iPSC) as a model of neural crest cell migration. 24 hr after cell seeding, cell migration was initiated and proceeded for 24 hr. Then, chemical was applied, and after 24 hr of exposure migration and viability were assessed using high-content imaging of cells stained with calcein-AM and Hoechst H-33342.UKN2_HCS_IMR90_cell_viability is an assay component measured from the UKN2_HCS_IMR90 assay. It is designed to make measurements of enzyme activity, a form of viability reporter, as detected with Fluorescence intensity signals by HCS Fluorescent Imaging.The assay endpoint UKN2_HCS_IMR90_cell_viability was analyzed with bidirectional fitting relative to DMSO as the negative control and baseline of activity. Using a type of viability reporter, gain or loss-of-signal activity can be used to understand viability effects. To generalize the intended target to other relatable targets, this assay endpoint is annotated to the cell cycle intended target family, where the subfamily is viability.
The wells are coated with PLO/laminin/fibronectin. Then, silicone stoppers are placed into the wells of a 96-well plate. Cells are seeded around the stoppers and allowed to attach for 24 hours. Day 0: The silicone stoppers are removed and the medium is replaced with pre-warmed, fresh N2-S medium containing the cytokines EGF and FGF. Cells are allowed to migrate into the cell free area. Day 1: 25 ul of the 5x concentrated toxicants are added to the wells. The cells plus toxicants are incubated for 24 h. Day 2: Cells are stained with calcein-AM and Hoechst (H-33342) for 30 min before imaging with a high content imaging microscope. Quantification of migration and viability is done by high content imaging analysis.
In the case of `CC1(C)C(C=C(Cl)Cl)C1C(=O)OC(C#N)c1ccc(F)c(Oc2ccccc2)c1` (stereo not given), the molecule was classed as inactive.
For the molecule `ClC1C(Cl)C(Cl)C(Cl)C(Cl)C1Cl` (stereo not given), the molecule was called inactive.
Still for that read-out and setting: to `O=[N+]([O-])/N=C1\NCCN1Cc1ccc(Cl)nc1` belongs “inactive”.
With `O=C(O)C(F)(F)C(F)(F)C(F)(F)C(F)(F)C(F)(F)C(F)(F)C(F)(F)F`, the molecule was called inactive.
In the case of `COP(=O)(OC)OC=C(Cl)Cl`, the result was inactive.
`CC1(c2ccc(Oc3ccccc3)cc2)OC(=O)N(Nc2ccccc2)C1=O` (stereo not given): the result was inactive.
For `O=S1OCC2C(CO1)C1(Cl)C(Cl)=C(Cl)C2(Cl)C1(Cl)Cl` (stereo not given), the AC50 is 14.8 µM (active).
Regarding `CC(C)N(C(=O)COc1nnc(C(F)(F)F)s1)c1ccc(F)cc1`, the outcome was inactive.
The same measure, in the same setting: to `O=C(O)COc1ccc(Cl)cc1Cl` belongs “inactive”.
Take `CC[C@H](C)[C@H]1O[C@]2(C=C[C@@H]1C)C[C@@H]1C[C@@H](C/C=C(\C)[C@@H](O[C@H]3C[C@H](OC)[C@@H](O[C@H]4C[C@H](OC)[C@@H](O)[C@H](C)O4)[C@H](C)O3)[C@@H](C)/C=C/C=C3\CO[C@@H]4[C@H](O)C(C)=C[C@@H](C(=O)O1)[C@]34O)O2` (tested in a mixture with another compound): the AC50 is 7.09 µM (active).
